# From PubChem BioAssay AID556 (SRMLSC, 2006)
# Hit rate of the full screen: of about 65,000 compounds, about 320 (0.49%) were called active. Shown is part of a subset that was picked to be rich in actives. Values without a mark were called inactive.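 How the source made its calls: active means the 320 compounds with the highest percent inhibition in the single-dose primary screen, excluding strongly autofluorescent ones (cut at about 32% in these data); inactive means the rest, inconclusive results apart.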
# Tested on: diphosphomevalonate decarboxylase (Streptococcus pneumoniae D39)
# Assay: S. pneumoniae DPM-DC inhibitors, primary screen, biochemical, PK/LDH-coupled NADH fluorescence (AID 556);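 on inhibition: kinetic rate of NADH fluorescence loss reporting ADP formed by the decarboxylase; 0% = full reaction rate with carrier and 100% = no-substrate background rate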
# Conditions: purified DPM-DC, at 10 µM; stronger effect = higher value unless noted
row,SMILES,inhibition
1,O=C(CSc1nnnn1C1CCCC1)Nc1ccc2c(c1)OCCO2,inactive
2,O=C1NC2(CCCCC2)N=C1c1ccccc1,inactive
3,COc1ccc2[nH]c(=O)c(CN(Cc3nnnn3CCc3ccccc3)CC3CCCO3)cc2c1 (stereo unspecified),2%
4,COc1ccc(CCNC(=O)CN2CCC(n3nnc4cc(F)ccc43)CC2)cc1OC,inactive
5,CCOC(=O)CSc1nccc(N(C)C)c1C#N,inactive
6,Cc1ccc(N(C(=O)CC2NC(=O)NC2=O)C2(C(=O)NC3CCCC3)CCCCC2)cc1 (stereo unspecified),inactive
7,O=C(Oc1ccccc1)c1ccc2nccnc2c1,inactive
8,Cc1cc(C)cc(OCc2nnc(SCC(=O)OC3CCCCC3)o2)c1,inactive
9,CCOc1ccc(/C(O)=C2/C(=O)C(=O)N(Cc3cccnc3)C2c2ccc(N(C)C)cc2)c(C)c1 (stereo unspecified),2%
10,Cc1nc(SCC(=O)Nc2cc(C)on2)c2c(C)c(C)sc2n1,inactive
11,CCOc1ccccc1N(CC(=O)Nc1ccccc1C(=O)OC)S(C)(=O)=O,inactive
12,Cc1ccc(C(=O)N2CCCCCC2)cc1Br,inactive
13,Cc1oc(-c2ccccc2F)nc1CS(=O)(=O)CC(=O)NCCCN(C)C1CCCCC1,9%
14,CCOC(=O)/C=c1\s/c(=C\c2ccccc2OC)c(=O)n1CC(=O)N1CCOCC1,4%
15,O=C1[C@@H]2C(Cc3ccc(O)cc3)NC3(C(=O)Nc4ccc(F)cc43)[C@@H]2C(=O)N1c1ccc(F)cc1 (stereo partly specified),inactive
16,Cc1cc(=O)cc(C)[nH]1,42% (active)
17,COc1ccc(S(=O)(=O)N2CCC(C(=O)N3CCc4ccccc4C3)CC2)cc1OC,inactive
18,COc1cc(Cl)c(S(=O)(=O)N2CCN(Cc3ccc4c(c3)OCO4)CC2)cc1Cl,inactive
19,Cc1ccc(S(=O)(=O)N2CCCC2C(=O)NCc2ccco2)cc1 (stereo unspecified),4%
20,Cc1nc(C)c(C(=O)Nc2cccc(C)c2C)o1,inactive
21,CC(=O)c1cc(-c2ccccc2)[nH]c1N1CCCC1,1%
